PvdQ inh = P. aeruginosa PvdQ acylase inhibition; purified PvdQ acylase, fluorescence plate reader; inhibition, % at 10 µM; actives 0.063% (n = 340,000); AID 488965; in the data active = inhibition above about 30%, passing the limit was not always enough;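 also: 0% = vehicle neutral wells and 100% = reference inhibitor wells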
miR122 inh = inhibitors of miR-122 in Huh7 cells | Huh7 miR-122 Renilla luciferase sensor, 48 h; neutral wells = 0, positive control = 100 | activation (reporter increase), % at 12.5 µM | actives 0.3% (n = 340,000) | AID 602342;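 active = mean replicate activation score at least 90 and every replicate individually at or above 90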;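 also: higher luciferase means less miR-122 activity so hits act as miR-122 inhibitors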
PGC1a acetyl inh = lowers PGC1a acetylation signal in U2OS cells. actives 0.17% (n = 350,000). AlphaScreen anti-acetyl-lysine; with virally co-expressed GCN5 acetyltransferase. inhibition, % at 15.6 µM;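 active = every replicate shows inhibition of at least 40%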;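 also: 0% = neutral control wells and 100% = positive control wells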
C2C12 statin = suppression of simvastatin myotoxicity; C2C12 myotubes + simvastatin, ATP luminescence, 48 h; scaled: DMSO 0, geranylgeraniol control 100; rescue of ATP level, % at 7.49 µM; actives 0.78% (n = 330,000); AID 602340;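 active = mean ATP rescue above about 67%, or every replicate alone reaching that limit, limit read from the data, passing the limit was not always enough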;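 also: myotubes were challenged with 10 µM simvastatin during compound exposure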
DENV2 CPE = protects cells from dengue virus 2 cytopathic effect. DENV2-infected cells, cytopathic effect rescue, plate reader. CPE inhibition, % at 9.99 µM. actives 1.7% (n = 350,000); in the data active = CPE inhibition above about 20%, passing the limit was not always enough; tested in BHK-21 cells;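 also: 0% = median of neutral control wells and 100% = median of positive control wells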
Active calls of the source: *; . = not tested or not shown; ! = not confirmed by another sample; [ ] = remark or other dose. The list is not random: actives were taken first. Their share in the collection is about 2.2%.

SMILES | PvdQ inh | miR122 inh | PGC1a acetyl inh | C2C12 statin | DENV2 CPE
C[C@H](CO)N1C[C@H](C)[C@@H](CN(C)Cc2ccc(C(=O)O)cc2)OCc2cn(nn2)CCCC1=O | . | . | 11 | . | -14
O=C(Cc1ccccc1)N1CC(=O)N2[C@@H](CO)[C@H](c3ccc(Br)cc3)[C@@H]2C1 | . | . | 16 | . | -11
Cc1cc(S(=O)(=O)Nc2nc(CN3CCOCC3)nc3sc4c(c23)CCCC4)ccc1F | -10 | 4 | 10 | 121* | .
C[C@@H]1CN([C@H](C)CO)C(=O)c2cc(C#Cc3cccnc3)cnc2O[C@H]1CN(C)Cc1ccc(F)cc1 | . | . | -20 | 2 | -1
COc1cccc(-c2ccc3c(c2)[C@@H]2[C@@H](CCN2C(=O)C2CCCCC2)[C@H](CO)N3)c1 | . | . | -11 | . | -25
O=C(O)c1cccc(-c2csc(C(O)c3ccc(F)c(F)c3)n2)c1 (centres undefined) | . | -5 | -34 | 2 | 41*
Cc1cccc(NC(=O)Nc2ccc3c(c2)C(=O)N(C)[C@@H]2CC[C@@H](CC(=O)O)O[C@H]2CO3)c1 | . | -10[16.7 µM] | -1 | 0 | 72*
CCOc1ccc(C(=O)NCC(c2ccco2)N2CCOCC2)cc1 (centres undefined) | -16 | . | . | . | 26*
CC(=Nc1ccccc1)C1=C(O)C(Cc2cccc(F)c2)NC1=O (centres undefined) | . | 158* | -1 | -51 | 20
O=C1[C@H](Oc2ccccc2)[C@@H](c2ccncc2)N1c1ccncc1 | -11 | 3 | 11 | -5 | -6
COc1cccc(NS(=O)(=O)c2ccc(Br)s2)c1 | -11 | 218* | -7 | 7 | .
CO[C@@H]1CN(C)C(=O)c2ccc(NC(=O)C3CCCC3)cc2OC[C@@H](C)NC[C@H]1C | . | -1[16.7 µM] | . | 3 | 1
Cn1cnc(S(=O)(=O)N2C[C@H](O)COC[C@H]3O[C@@H](CC(=O)NC4CCCC4)CC[C@@H]32)c1 | . | 87[16.7 µM] | 12 | 9 | -17
COc1cc(C(=O)OCCN2CCOCC2)ccc1O | -7 | -2 | 6 | 108* | .
CC(=O)N(C)C[C@H]1Oc2cc(-c3ccc(C#N)cc3)ccc2S(=O)(=O)N([C@H](C)CO)C[C@@H]1C | . | 0[16.7 µM] | 6 | -9 | -6
Cc1cccc(NCCC#N)c1 | -14 | -3 | 1 | . | .
O=C(c1cccc([N+](=O)[O-])c1)c1cc2ccccc2o1 | -12 | . | . | . | 46*
CC(C)NC(=O)Nc1cccc2c1O[C@H](CN(C)Cc1ccc3c(c1)OCO3)[C@H](C)CN([C@@H](C)CO)C2=O | . | . | -11 | . | -2
CCN(CC)S(=O)(=O)c1cc(NS(=O)(=O)c2cc(Cl)ccc2Cl)ccc1C | 7 | 392* | . | . | -1
Cc1ccc(NS(=O)(=O)c2ccc(C(=O)N3CCN(c4ncccn4)CC3)cc2)cc1 | -10 | . | -2 | . | -10
Cc1ccc(S(=O)(=O)Nc2ccc3c(c2)C(=O)N([C@@H](C)CO)C[C@H](C)[C@H](CN(C)S(C)(=O)=O)O3)cc1 | . | -4[16.7 µM] | 25 | . | 2
CN(c1ccc(C(=O)NCCSCc2ccco2)cc1)S(C)(=O)=O | -14 | 0 | -1 | -6 | .
CCCC#Cc1cnc2c(c1)C(=O)N([C@H](C)CO)C[C@@H](C)[C@@H](CN(C)C(=O)NC1CCCC1)O2 | . | -3[16.7 µM] | 8 | 3 | 45*
CCc1ccc(NC(=O)C(C)OC(=O)Cn2[nH]c(=O)c3ccccc3c2=O)cc1 (centres undefined) | . | 0 | 4 | -4 | 60*
CC(=O)Nc1ccc(S(=O)(=O)Oc2cccc(N3C(=O)C4CC=CCC4C3=O)c2)cc1 (centres undefined) | -6 | . | . | . | .
COCC(=O)Nc1ccc2c(c1)[C@@H]1C[C@H](CC(=O)OC)O[C@H](CO)[C@@H]1O2 | . | -6 | 0 | -4 | 28*!
N#CCCc1cccc(CCC#N)c1 | 8 | 5 | 6 | 14 | 120*
CC1(C)NC(=O)N(CC(O)Cn2nnc3ccccc32)C1=O (centres undefined) | -11 | -9 | 1 | 131* | .
